# Where “and” joins values, the source holds several entries; their conditions need not be identical. Equal values may be shown once. Records with an inconclusive call do not appear. Where a call stands in place of a potency, no number is given. Calls of active or inactive are those of the source. Unless noted, the call rests on the fitted dose curve; in most records, active means well fitted curve in the direction sought with a large enough effect; inconclusive means small, poorly fitted or top-dose-only effect, or another doubt; inactive means no such curve, though single readings can be large; an effect the other way counts as inactive or inconclusive.
# Experiments:
# [1] = molecular target: Mitogen-activated protein kinase 10 (Mus musculus) (UniProt Q61831); assay: JNK3 AlphaScreen Assay (AID 530; active means well fitted curve in either direction with a large enough effect, not every such curve was filed as active;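 further: kinase came from lysate of stimulated human HepG2 cells; signal reports phosphorylation of biotinylated GST-cJun 1-79 at Ser73 with 10 µM ATP; series mostly up to about 57 µM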)
# Procedure, shortened: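 qHTS format: compounds tested as titrations against IL-1beta/TNF-alpha-activated HepG2 lysate JNK3 with biotin-GST-cJun substrate and 10 uM ATP at room temperature. Loss of anti-phospho-cJun AlphaScreen signal indicates inhibition.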
# [2] = molecular target: Cytochrome P450 3A4 (Homo sapiens) (UniProt P08684); assay: qHTS Assay for Activators of Cytochrome P450 3A4 (AID 885); further: nearly all actives have a fitted effect of over 65% in size
# Procedure, shortened: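 Quantitative HTS format: compounds preincubated with 20nM human CYP3A4 and Luciferin-PPXE substrate at KM, reaction started by NADPH regeneration, stopped after 60 min, luciferase luminescence read 20 min later.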
# [3] = molecular target: Calcium and integrin-binding protein 1 (Homo sapiens) (UniProt Q99828); assay: Primary qHTS for Identification of Calcium Integrin Binding Protein 1 (CIB1) Competitor (AID 1508620);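 further: GST tagged CIB1 binding a fluorescein labelled alphaIIb integrin peptide tracer; top concentration of the series differs between compounds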
# Procedure, shortened: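 Fluorescence polarization competition: GST-tagged CIB1 (1 uM final) preincubated with compound 15 min at room temperature, then FITC-labelled alphaIIb peptide (100 nM final) added. After 15 min at room temperature, polarization read at Ex 480/Em 540.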
# [4] = qHTS for Inhibitors of Ubiquitin-specific Protease USP2a Using CHOP2 as the Reporter: K633 Counterscreen (AID 652168); further: series mostly up to about 57 µM
# Procedure, shortened: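 Cell-free interference counterscreen without USP2a: compounds pinned into enzyme-free buffer (20 mM Tris pH 8, 2 mM beta-mercaptoethanol, 0.05% Chaps), then DiUb K48-4IQF substrate added (100 nM stock); fluorescence read kinetically, Ex 525/Em 598.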
# [5] = qHTS for Inhibitors of Ubiquitin-specific Protease USP2a Using CHOP2 as the Reporter: Cytotox Assay (AID 652170); further: nearly all actives have a fitted effect of over 70% in size; further: potency means the concentration at half of the fitted maximal effect
# Procedure, shortened: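 HCT116 human colon cancer cells, 600 per well in DMEM with 10% FBS, exposed to compounds for 72 hr at 37 deg C. ATP measured by CellTiter-Glo luminescence, normalized to DMSO cells and no-cell background.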
# [6] = molecular target: Ubiquitin carboxyl-terminal hydrolase 2 (Homo sapiens) (UniProt O75604); assay: qHTS for Inhibitors of Ubiquitin-specific Protease USP2a Using CHOP2 as the Reporter: K484 Substrate (AID 652173);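 further: cleavage of internally quenched K48 di-ubiquitin substrate measured as rising fluorescence over time; nearly all actives have a fitted effect of over 70% in size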; further: potency means the concentration at half of the fitted maximal effect
# Procedure, shortened: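 USP2 (dispensed at 5 nM) was pinned with compounds, then DiUb K48 internally quenched fluorescent substrate (dispensed at 100 nM) was added. The buffer was 20 mM Tris pH 8, 2 mM beta-mercaptoethanol and 0.05% CHAPS. Cleavage was read kinetically as rising fluorescence, Ex 525/Em 598.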
# [7] = qHTS for Inhibitors of the vitamin D receptor (VDR): Hit Validation using a Texas Red Assay (AID 602201); further: potency means the concentration at half of the fitted maximal effect
# Text: The vitamin D receptor (VDR) is a ligand-activated transcription factor and is partially responsible for the regulation of the endocrine system. This includes the transcriptional regulation of genes involved in the production of the parathyroid hormone (PTH) and the regulation of the blood calcium level. High levels of PHT can cause hypercalcemia in the case of primary and tertiary hyperparathyroidism. The VDR-mediated gene regulation, activated by its ligand 1,25-dihydroxyvitamin D3 (1,25-(OH)2D3), is governed by the recruitment of coactivators. Our hypothesis is that small molecules, with the ability to inhibit the interaction between VDR and certain coactivators, are able to selectively modulate VDR-mediated transcription. […]
# In a collaboration between the University of Wisconsin, Milwaukee and the NIH Chemical Genomics Center (NCGC) a HTS-compatible enzymatic assay was developed. The assay uses fluorescence polarization as its read-out to measure the inhibition between VDR and coregulator peptide SRC2-3 exerted by small molecules. […]
# Four microliter of either 1.5 uM VDR-LBD, […] LG19078, and 7 nM Texas Red (all final concentrations) in columns 1, 2, and 5 to 48 or 7 nM Texas Red in columns 3 and 4 are dispensed into black medium-binding solid bottom Greiner plates. […] It is then read on the Envision for a fluorescent polarization read-out (Ex 595 nm/Em 615 nm)
# Sequence of Calcium and integrin-binding protein 1 (Homo sapiens) (Q99828 whole entry, looked up): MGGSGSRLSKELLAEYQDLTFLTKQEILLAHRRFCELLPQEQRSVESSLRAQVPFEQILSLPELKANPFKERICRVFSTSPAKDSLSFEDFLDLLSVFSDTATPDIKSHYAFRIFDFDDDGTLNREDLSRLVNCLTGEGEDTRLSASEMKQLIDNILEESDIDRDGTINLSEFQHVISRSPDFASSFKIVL
# Sequence of Cytochrome P450 3A4 (Homo sapiens) (P08684 whole entry, looked up): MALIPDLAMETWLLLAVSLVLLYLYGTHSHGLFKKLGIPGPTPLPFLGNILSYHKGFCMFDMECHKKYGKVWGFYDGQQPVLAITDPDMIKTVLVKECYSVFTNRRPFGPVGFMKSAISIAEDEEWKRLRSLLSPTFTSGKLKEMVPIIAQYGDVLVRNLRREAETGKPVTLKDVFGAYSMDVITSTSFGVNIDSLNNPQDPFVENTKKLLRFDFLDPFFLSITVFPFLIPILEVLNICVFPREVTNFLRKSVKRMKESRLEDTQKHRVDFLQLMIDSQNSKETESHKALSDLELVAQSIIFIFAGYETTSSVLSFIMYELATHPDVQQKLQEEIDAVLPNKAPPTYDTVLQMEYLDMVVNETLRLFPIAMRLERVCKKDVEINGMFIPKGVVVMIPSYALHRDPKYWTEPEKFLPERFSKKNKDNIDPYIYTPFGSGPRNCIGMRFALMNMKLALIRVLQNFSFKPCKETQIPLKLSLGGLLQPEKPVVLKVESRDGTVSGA
# Sequence of Ubiquitin carboxyl-terminal hydrolase 2 (Homo sapiens) (O75604 whole entry, looked up): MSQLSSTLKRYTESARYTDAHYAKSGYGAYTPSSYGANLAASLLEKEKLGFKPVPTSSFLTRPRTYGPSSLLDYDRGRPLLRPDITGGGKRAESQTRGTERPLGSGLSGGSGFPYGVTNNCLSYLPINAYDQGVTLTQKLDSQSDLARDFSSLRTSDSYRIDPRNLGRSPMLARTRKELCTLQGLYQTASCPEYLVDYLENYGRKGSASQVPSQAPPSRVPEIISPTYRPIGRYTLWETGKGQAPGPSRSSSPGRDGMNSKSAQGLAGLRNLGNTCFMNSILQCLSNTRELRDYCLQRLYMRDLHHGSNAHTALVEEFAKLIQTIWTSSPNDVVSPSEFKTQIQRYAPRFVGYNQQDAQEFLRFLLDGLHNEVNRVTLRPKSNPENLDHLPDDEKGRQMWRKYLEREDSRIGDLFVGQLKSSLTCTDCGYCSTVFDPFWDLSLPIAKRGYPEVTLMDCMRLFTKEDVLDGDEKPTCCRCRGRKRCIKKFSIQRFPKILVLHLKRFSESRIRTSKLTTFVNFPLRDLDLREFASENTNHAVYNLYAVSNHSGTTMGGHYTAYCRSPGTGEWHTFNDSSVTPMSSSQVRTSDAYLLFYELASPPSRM
SMILES,outcome [1],Potency [2],Potency [3],outcome [4],Potency [5],Potency [6],Potency [7]
COCCNc1nc(C)nc2c1nc(-c1ccccc1)n2CCCN1CCCCC1C (stereo unspecified),inactive,inactive,inactive,–,–,–,–
O=C(O)c1cccc(S(=O)(=O)Nc2nccs2)c1,–,–,inactive,inactive,inactive,inactive,–
Cc1ccc(-c2cc(C(=O)NCC[S+](=O)([O-])O)c3ccccc3n2)cc1C,–,–,inactive,inactive,inactive,inactive,–
COc1ccc(C(=O)Nc2nc(-c3ccccc3)cs2)c(OC)c1,–,–,inactive,inactive,inactive,–,–
Cc1ccc(S(=O)(=O)Nc2cnccc2C(=O)Nc2nc(-c3ccncc3)cs2)cc1,–,–,inactive,inactive,inactive,15.3 µM (active),–
O=C(CSc1nc2ccc(S(=O)(=O)N3CCOCC3)cc2[nH]1)N1CCOCC1,–,–,inactive,–,–,–,inactive
Cc1ccc(-c2cc(C(=O)Nc3ccccn3)c3ccccc3n2)cc1C,–,–,inactive,inactive,inactive,–,–
O=C(Nc1ccc(S(=O)(=O)Nc2nccs2)cc1)C1CC(OCc2ccccc2)C1 (stereo unspecified),–,–,inactive,inactive,inactive,–,–
Cc1ccc(S(=O)(=O)Nc2cnccc2C(=O)NCc2ccccc2)cc1,–,–,inactive,inactive,inactive,–,–
O=C(Nc1nc(-c2ccccc2)cs1)c1cccc(NS(=O)(=O)c2nccs2)c1,–,–,inactive,inactive,inactive,17.2 µM (active),–
Cc1ccc(-c2cc(C(=O)N3CCCCC3)c3ccccc3n2)cc1C,–,–,inactive,inactive,inactive,24.3 µM (active),–
CC(C)C1CCC(C(=O)Nc2ccc(S(=O)(=O)Nc3nccs3)cc2)CC1 (stereo unspecified),–,–,inactive,inactive,inactive,10.9 µM (active),–
Cc1ccc(NC(=O)c2ccncc2NS(=O)(=O)c2ccc(C)cc2)cc1,–,–,inactive,inactive,inactive,–,–
COc1ccc(NC(=O)c2cc(-c3ccc(C)c(C)c3)nc3ccccc23)cc1,–,–,inactive,inactive,inactive,–,–
Cc1ccc(S(=O)(=O)Nc2cnccc2C(=O)Nc2ccccc2)cc1,–,–,inactive,inactive,inactive,–,–
CC1(C)CC(C(=O)Nc2ccc([S+](=O)([O-])Nc3nccs3)cc2)C1,–,–,inactive,inactive,inactive,inactive,–
Cc1nc(N2CCOCC2)c2nc(-c3ccccc3)n(CCN3CCOCC3)c2n1,inactive,inactive,inactive,–,–,–,–
Cc1ccc(-c2cc(C(=O)O)c3cccc(C)c3n2)cc1C,–,–,inactive,inactive,inactive,inactive,–
Cc1ccc(S(=O)(=O)Nc2cnccc2C(=O)Nc2ccc(N3CCOCC3)cc2)cc1,–,–,inactive,inactive,inactive,–,–
Cc1ccc(S(=O)(=O)Nc2ccc(Cl)cc2C(=O)Nc2nc(-c3ccccc3)cs2)cc1,–,–,inactive,inactive,4.18 µM (active) and 5.9 µM (active),1.09 µM (active) and 1.72 µM (active),–

SMILES,outcome [1],Potency [2],Potency [3],outcome [4],Potency [5],Potency [6],Potency [7]
Cc1ccc(S(=O)(=O)NCC(=O)Nc2nc(-c3ccccc3)cs2)cc1,–,–,inactive,inactive,inactive,19.3 µM (active),–
CCS(=O)(=O)N1CCC(C(=O)Nc2ccc(S(=O)(=O)Nc3nccs3)cc2)CC1,–,–,inactive,inactive,inactive,–,–
Cc1ccc(-c2cc(C(=O)Nc3cccc(Cl)c3)c3ccccc3n2)cc1C,–,–,inactive,inactive,inactive,–,–
O=S(=O)(Nc1ccc(S(=O)(=O)Nc2nccs2)cc1)c1ccc2ccccc2c1,–,–,inactive,inactive,inactive,–,–
O=c1[nH]c(CCl)nc2sc3c(c12)CCC3,–,–,inactive,inactive,14.8 µM (active),inactive,–
O=C(Nc1ccc(S(=O)(=O)Nc2nccs2)cc1)C1CCC2(CC1)CC2,–,–,inactive,inactive,inactive,–,–
CCCn1c(-c2ccc(F)cc2)nc2c(N3CCN(C)CC3)nc(C)nc21,inactive,inactive,inactive,–,–,–,–
Cc1ccc(-c2cc(C(=O)N3CC[S+](=O)([O-])CC3)c3ccccc3n2)cc1C,–,–,inactive,inactive,inactive,inactive,–
O=C(Cc1ccccc1)Nc1sc2c(c1C(=O)Nc1ccc(Cl)cc1)CCCC2,–,–,inactive,–,–,–,4.47 µM (active)
CC1CC1C(=O)Nc1ccc([S+](=O)([O-])Nc2nccs2)cc1 (stereo unspecified),–,–,inactive,inactive,inactive,inactive,–
O=c1[nH]c(CN2CCOCC2)nc2sc3c(c12)CCCC3,–,–,inactive,inactive,inactive,inactive,–
O=C(Nc1nc(-c2ccccc2)cs1)c1ccncc1NS(=O)(=O)c1ccc(N2CCCC2=O)cc1,–,–,inactive,inactive,inactive,15.3 µM (active),–
CCCCC(=O)N1CCC(C(=O)Nc2ccc([S+](=O)([O-])Nc3nccs3)cc2)CC1,–,–,inactive,inactive,inactive,inactive,–
N#Cc1cccc(S(=O)(=O)Nc2cnccc2C(=O)Nc2nc(-c3ccccc3)cs2)c1,–,–,inactive,inactive,inactive,2.17 µM (active),–
Cc1noc(C)c1S(=O)(=O)Nc1cnccc1C(=O)Nc1nc(-c2ccccc2)cs1,–,–,inactive,inactive,inactive,6.85 µM (active),–
CCOC(=O)c1csc(NC(=O)c2ccncc2NS(=O)(=O)c2ccc(C)cc2)n1,–,–,inactive,inactive,inactive,21.7 µM (active),–
O=C(Nc1ccc(S(=O)(=O)Nc2nccs2)cc1)c1cccnc1,–,–,inactive,inactive,inactive,inactive,–
Cc1ccc(S(=O)(=O)Nc2cnccc2C(=O)Nc2ccc(-n3cncn3)cc2)cc1,–,–,inactive,inactive,inactive,–,–
Clc1nc(CN2CCOCC2)nc2sc3c(c12)CCC3,–,–,inactive,inactive,inactive,inactive,–
O=c1[nH]c(CN2CCOCC2)nc2sc3c(c12)CCC3,–,–,inactive,inactive,inactive,inactive,–

SMILES,outcome [1],Potency [2],Potency [3],outcome [4],Potency [5],Potency [6],Potency [7]
O=C(Nc1ccc([S+](=O)([O-])Nc2nccs2)cc1)c1ccccn1,–,–,inactive,inactive,inactive,inactive,–
O=C(Nc1ccc(S(=O)(=O)Nc2nccs2)cc1)c1cccc2ccccc12,–,–,inactive,inactive,inactive,24.3 µM (active),–
Cc1ccc(-c2cc(C(=O)Nc3ccc(C(=O)O)cc3)c3ccccc3n2)cc1C,–,–,inactive,inactive,inactive,21.7 µM (active),–
Cc1ccc(S(=O)(=O)Nc2cnccc2C(=O)Nc2nc(-c3ccc(-c4ccccc4)cc3)cs2)cc1,–,–,inactive,inactive,20.9 µM (active),2.17 µM (active),–
O=C(Nc1nc(-c2ccccc2)cs1)c1ccccc1S(=O)(=O)Nc1nccs1,–,–,inactive,inactive,inactive,12.2 µM (active),–
Cc1ccc(S(=O)(=O)Nc2ccccc2C(=O)Nc2nc(-c3ccccc3)cs2)cc1,–,–,inactive,inactive,14.8 µM (active) and 11.8 µM (active),1.72 µM (active) and 1.93 µM (active),–
Cc1ccc(S(=O)(=O)Nc2ccccc2C(=O)Nc2nc(-c3ccccc3)c(Br)s2)cc1,–,–,inactive,inactive,5.9 µM (active),1.22 µM (active),–
Cc1ccc(S(=O)(=O)Nc2cnccc2C(=O)Nc2ccncc2)cc1,–,–,inactive,inactive,inactive,inactive,–
Cc1ccc(S(=O)(=O)Nc2cnccc2C(=O)Nc2ccc(S(=O)(=O)Nc3nccs3)cc2)cc1,–,–,inactive,inactive,inactive,19.3 µM (active),–
O=C(Nc1ccc([S+](=O)([O-])Nc2nccs2)cc1)C1CCNCC1,–,–,inactive,inactive,inactive,inactive,–
CCCCCC1CCC(C(=O)Nc2ccc(S(=O)(=O)Nc3nccs3)cc2)CC1 (stereo unspecified),–,–,inactive,inactive,inactive,4.32 µM (active) and 3.85 µM (active),–
CCNC(=O)C1CCC(C(=O)Nc2ccc([S+](=O)([O-])Nc3nccs3)cc2)CC1 (stereo unspecified),–,–,inactive,inactive,inactive,inactive,–
O=C(Nc1ccc(S(=O)(=O)Nc2nccs2)cc1)c1ccnc(-c2ccccc2)c1,–,–,inactive,inactive,inactive,13.7 µM (active),–
O=c1[nH]c(CCl)nc2sc3c(c12)CCCC3,–,–,inactive,inactive,10.5 µM (active),inactive,–
CCCCc1ccc(C(=O)Nc2ccc(S(=O)(=O)Nc3nccs3)cc2)cc1,–,–,inactive,inactive,inactive,10.9 µM (active),–
O=C1CC(c2ccccc2)Cc2[nH]c(=O)c(-c3nc(-c4ccc(F)cc4)cs3)cc21 (stereo unspecified),–,–,inactive,inactive,4.18 µM (active),17.2 µM (active),–
O=C(Cc1ccccc1)Nc1ccc(S(=O)(=O)Nc2nccs2)cc1,–,–,inactive,inactive,inactive,inactive,–
Cc1ccc(S(=O)(=O)Nc2cc(F)ccc2C(=O)Nc2nc(-c3ccccc3)cs2)cc1,–,–,inactive,inactive,3.32 µM (active),0.769 µM (active),–
O=C(Nc1nc(-c2ccccc2)cs1)c1ccncc1NS(=O)(=O)c1cccnc1,–,–,inactive,inactive,inactive,2.73 µM (active),–

# From PubChem BioAssay (NCATS)
